Laboratory results as given in paper PMC7862700, “An all-to-all approach to the identification of sequence-specific readers for epigenetic DNA modifications on cytosine”.

Key:
Experiment in all cases: DAPPL (digital affinity profiling via proximity ligation, sequencing); 10 mM Tris-HCl pH 7.5, 50 mM NaCl, 1 mM DTT, 4% glycerol, room temperature, 30 min; GST-TFs on glutathione beads, 16-mer random dsDNA library, 0.1% formaldehyde crosslink after washing; high values mean tight binding
Conditions in all cases: protein: recombinant; tags: N-terminal GST; dsDNA, one strand shown
FEV = target: T1, FEV (Homo sapiens, UniProt Q99581 1-238)
T1 sequence: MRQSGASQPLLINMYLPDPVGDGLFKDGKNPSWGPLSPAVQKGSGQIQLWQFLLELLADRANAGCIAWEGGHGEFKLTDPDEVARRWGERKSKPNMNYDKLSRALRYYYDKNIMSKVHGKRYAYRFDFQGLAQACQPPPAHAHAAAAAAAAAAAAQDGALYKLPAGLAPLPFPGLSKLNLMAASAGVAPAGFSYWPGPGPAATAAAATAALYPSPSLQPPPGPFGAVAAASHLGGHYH
Summary of the method: (§1)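 Yeast served to express human transcription factors as GST fusions, which were then captured on glutathione beads and labelled with DNA barcodes. Pooled with a tag-only sample, they were incubated with 200 nmole of a 16-mer random double-stranded DNA library for 30 min at room temperature in Tris/NaCl/DTT/glycerol buffer, washed, crosslinked with 0.1% formaldehyde, ligated by proximity, amplified by PCR and sequenced. Dividing each hexamer's read frequency for a factor by its frequency for the tag-only sample gives the binding signal.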

ETV5 = ETV5 (Homo sapiens, UniProt P41161 1-510)
Sequence of ETV5 (P41161 whole entry): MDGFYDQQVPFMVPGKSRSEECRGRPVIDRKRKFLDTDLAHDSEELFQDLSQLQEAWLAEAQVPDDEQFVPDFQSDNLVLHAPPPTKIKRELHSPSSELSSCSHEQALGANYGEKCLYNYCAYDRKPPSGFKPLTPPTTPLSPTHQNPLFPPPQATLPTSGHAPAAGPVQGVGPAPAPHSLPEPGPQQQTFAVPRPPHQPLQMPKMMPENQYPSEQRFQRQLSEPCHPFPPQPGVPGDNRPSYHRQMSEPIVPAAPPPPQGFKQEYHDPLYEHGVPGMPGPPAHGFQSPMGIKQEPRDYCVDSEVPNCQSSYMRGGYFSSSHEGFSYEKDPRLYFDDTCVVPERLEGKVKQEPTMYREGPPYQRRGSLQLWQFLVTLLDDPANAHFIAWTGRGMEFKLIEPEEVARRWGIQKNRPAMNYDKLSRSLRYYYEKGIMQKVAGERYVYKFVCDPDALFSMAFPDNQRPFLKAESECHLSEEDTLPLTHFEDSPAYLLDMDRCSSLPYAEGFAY
Summary of the method: as §1

SPIC = target: T2, SPIC (Homo sapiens, UniProt Q8N5J4 1-248)
T2 sequence: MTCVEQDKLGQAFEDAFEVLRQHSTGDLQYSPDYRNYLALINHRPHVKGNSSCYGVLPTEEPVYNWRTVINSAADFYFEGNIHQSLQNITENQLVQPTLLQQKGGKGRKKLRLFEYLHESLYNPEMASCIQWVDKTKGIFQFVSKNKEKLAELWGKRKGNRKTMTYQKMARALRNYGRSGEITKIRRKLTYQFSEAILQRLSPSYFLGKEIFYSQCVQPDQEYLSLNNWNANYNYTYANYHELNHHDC
Summary of the method: as §1

ELF4 = ELF4 (Homo sapiens, UniProt Q99607 1-663)
Sequence of ELF4 (Q99607 whole entry): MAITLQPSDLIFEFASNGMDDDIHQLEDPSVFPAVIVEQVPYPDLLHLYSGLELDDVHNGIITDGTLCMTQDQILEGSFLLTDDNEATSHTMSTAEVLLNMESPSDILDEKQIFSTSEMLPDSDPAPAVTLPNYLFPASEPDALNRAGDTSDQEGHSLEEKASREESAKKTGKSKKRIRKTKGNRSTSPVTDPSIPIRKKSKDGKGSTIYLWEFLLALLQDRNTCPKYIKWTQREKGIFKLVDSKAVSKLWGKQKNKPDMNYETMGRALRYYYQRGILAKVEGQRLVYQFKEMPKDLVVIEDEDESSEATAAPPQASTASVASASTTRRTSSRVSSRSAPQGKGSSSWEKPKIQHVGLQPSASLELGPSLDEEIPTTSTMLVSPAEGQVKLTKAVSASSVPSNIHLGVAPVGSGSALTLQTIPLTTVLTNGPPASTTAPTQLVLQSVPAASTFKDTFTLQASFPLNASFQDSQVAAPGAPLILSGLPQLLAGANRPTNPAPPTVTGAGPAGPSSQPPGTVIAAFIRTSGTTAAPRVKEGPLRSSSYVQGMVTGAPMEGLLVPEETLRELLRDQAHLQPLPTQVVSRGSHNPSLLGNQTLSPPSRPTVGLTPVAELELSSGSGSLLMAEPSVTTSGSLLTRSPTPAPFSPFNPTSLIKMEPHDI
Summary of the method: as §1

ELK4 = target: T3, ELK4 (Homo sapiens, UniProt P28324-2 1-405)
T3 sequence: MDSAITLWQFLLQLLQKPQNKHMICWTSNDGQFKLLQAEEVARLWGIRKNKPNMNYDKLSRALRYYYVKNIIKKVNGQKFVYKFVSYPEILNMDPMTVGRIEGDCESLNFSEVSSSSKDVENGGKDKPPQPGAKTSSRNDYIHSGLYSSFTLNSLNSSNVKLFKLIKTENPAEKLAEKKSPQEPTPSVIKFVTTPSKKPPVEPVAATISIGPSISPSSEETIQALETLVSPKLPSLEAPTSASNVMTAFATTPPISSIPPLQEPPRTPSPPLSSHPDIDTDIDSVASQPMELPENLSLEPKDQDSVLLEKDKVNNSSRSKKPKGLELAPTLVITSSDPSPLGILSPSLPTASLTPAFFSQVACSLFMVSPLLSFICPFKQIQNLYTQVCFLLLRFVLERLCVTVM
Summary of the method: as §1

ETV2 = target: T4, ETV2 (Homo sapiens, UniProt O00321 1-342)
T4 sequence: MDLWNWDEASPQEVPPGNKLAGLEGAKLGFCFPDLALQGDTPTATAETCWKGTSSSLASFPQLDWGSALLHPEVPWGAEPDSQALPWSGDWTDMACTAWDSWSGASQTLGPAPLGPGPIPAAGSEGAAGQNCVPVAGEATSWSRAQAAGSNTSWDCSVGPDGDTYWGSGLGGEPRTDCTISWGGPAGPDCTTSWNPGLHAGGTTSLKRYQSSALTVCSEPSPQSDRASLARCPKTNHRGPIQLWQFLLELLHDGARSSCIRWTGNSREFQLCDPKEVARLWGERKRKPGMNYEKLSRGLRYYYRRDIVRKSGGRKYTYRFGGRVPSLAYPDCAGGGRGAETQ
Summary of the method: as §1

ELF3 = target: T5, ELF3 (Homo sapiens, UniProt P78545 1-371)
T5 sequence: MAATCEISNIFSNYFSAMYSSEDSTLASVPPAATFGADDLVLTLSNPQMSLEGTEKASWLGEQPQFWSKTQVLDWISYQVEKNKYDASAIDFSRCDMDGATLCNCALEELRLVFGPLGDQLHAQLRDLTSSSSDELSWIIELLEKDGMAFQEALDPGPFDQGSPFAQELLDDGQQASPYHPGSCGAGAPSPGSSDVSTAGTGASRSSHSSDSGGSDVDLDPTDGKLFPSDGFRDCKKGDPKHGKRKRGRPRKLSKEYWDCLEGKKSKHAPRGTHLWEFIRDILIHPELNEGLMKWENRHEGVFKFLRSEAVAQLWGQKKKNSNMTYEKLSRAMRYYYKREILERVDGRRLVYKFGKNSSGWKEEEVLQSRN
Summary of the method: as §1

ETV1 = ETV1 (Homo sapiens, UniProt P50549 1-477)
Sequence of ETV1 (P50549 whole entry): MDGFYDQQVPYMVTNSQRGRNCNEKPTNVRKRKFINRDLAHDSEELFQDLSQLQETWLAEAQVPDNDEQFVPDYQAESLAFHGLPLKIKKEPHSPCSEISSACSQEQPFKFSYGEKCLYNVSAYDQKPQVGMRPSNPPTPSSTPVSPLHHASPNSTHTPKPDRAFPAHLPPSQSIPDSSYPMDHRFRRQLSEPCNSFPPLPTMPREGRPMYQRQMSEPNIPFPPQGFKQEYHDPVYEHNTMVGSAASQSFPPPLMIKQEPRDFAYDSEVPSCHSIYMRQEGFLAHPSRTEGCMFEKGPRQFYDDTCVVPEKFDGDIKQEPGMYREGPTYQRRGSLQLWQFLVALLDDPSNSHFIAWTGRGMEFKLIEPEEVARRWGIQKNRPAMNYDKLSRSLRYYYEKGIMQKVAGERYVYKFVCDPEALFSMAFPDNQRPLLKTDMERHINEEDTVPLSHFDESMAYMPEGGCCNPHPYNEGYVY
Summary of the method: as §1

ERF = target: T6, ERF (Homo sapiens, UniProt P50548 1-548)
T6 sequence: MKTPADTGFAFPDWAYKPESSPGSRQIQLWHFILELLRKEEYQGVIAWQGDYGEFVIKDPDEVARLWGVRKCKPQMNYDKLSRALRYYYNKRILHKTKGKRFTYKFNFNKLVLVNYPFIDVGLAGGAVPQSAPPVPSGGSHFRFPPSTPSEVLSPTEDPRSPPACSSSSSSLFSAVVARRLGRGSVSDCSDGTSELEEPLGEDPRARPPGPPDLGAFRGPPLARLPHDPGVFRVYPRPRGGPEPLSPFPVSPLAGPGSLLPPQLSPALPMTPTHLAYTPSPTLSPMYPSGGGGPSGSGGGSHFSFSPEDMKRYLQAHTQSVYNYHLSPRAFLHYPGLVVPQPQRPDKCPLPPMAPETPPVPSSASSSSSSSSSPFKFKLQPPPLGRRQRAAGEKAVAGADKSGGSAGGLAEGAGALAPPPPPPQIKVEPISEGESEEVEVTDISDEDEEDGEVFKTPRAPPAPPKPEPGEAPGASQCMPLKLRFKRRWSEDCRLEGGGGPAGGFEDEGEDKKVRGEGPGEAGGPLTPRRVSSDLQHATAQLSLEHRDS
Summary of the method: as §1

ETV3L = target: T7, ETV3L (Homo sapiens, UniProt Q6ZN32 1-361)
T7 sequence: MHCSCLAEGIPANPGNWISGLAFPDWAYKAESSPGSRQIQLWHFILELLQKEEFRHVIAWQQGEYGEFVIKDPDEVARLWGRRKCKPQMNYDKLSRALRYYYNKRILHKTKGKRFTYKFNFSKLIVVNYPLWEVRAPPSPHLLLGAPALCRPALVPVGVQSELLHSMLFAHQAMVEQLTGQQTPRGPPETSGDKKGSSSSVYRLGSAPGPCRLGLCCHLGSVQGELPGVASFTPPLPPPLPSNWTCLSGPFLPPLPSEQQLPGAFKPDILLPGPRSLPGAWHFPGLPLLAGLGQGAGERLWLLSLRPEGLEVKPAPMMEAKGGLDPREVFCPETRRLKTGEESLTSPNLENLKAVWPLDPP
Summary of the method: as §1

ETS2 = target: T8, ETS2 (Homo sapiens, UniProt P15036 1-469)
T8 sequence: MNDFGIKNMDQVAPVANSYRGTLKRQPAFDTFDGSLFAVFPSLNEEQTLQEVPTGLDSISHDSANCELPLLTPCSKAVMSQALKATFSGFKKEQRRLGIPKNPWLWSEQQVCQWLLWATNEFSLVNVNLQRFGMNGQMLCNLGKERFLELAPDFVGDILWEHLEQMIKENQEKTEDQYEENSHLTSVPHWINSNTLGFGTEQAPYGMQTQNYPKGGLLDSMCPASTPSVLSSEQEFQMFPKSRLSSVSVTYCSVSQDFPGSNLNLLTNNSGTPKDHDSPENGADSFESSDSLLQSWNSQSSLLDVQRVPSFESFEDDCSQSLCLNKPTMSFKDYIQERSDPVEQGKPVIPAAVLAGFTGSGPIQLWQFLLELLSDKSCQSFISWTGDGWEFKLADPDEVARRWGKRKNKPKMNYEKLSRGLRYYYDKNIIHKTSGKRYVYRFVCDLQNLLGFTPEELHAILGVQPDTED
Summary of the method: as §1

SPDEF = target: T9, SPDEF (Homo sapiens, UniProt O95238 1-335)
T9 sequence: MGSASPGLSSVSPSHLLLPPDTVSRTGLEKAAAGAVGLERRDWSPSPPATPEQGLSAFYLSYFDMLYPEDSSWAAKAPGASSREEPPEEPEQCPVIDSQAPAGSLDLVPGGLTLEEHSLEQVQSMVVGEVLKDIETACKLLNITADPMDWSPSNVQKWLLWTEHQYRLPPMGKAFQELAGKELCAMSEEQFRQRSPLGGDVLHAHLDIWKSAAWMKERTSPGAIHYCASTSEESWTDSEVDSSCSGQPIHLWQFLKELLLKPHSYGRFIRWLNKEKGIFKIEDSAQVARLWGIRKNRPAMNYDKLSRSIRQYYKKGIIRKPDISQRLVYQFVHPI
Summary of the method: as §1

ETV7 = target: T10, ETV7 (Homo sapiens, UniProt Q9Y603 1-341)
T10 sequence: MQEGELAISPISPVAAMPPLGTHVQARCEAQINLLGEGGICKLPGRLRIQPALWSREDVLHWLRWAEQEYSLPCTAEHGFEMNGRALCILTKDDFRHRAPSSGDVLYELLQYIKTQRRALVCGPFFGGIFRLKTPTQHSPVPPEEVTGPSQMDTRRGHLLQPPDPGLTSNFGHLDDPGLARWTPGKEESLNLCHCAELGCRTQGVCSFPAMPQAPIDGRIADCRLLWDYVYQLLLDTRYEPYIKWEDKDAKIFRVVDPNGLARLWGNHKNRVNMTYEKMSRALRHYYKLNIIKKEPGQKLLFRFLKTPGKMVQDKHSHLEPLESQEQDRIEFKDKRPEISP
Summary of the method: as §1

ELF5 = target: T11, ELF5 (Homo sapiens, UniProt Q9UKW6-2 1-255)
T11 sequence: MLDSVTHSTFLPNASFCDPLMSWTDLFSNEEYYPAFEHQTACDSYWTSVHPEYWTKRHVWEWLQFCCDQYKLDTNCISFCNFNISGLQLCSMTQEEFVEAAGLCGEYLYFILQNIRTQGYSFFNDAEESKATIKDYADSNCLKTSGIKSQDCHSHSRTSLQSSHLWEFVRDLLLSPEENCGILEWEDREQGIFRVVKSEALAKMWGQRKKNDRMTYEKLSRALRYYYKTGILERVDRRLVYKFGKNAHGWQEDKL
Summary of the method: as §1

ETV3 = target: T12, ETV3 (Homo sapiens, UniProt P41162-2 1-143)
T12 sequence: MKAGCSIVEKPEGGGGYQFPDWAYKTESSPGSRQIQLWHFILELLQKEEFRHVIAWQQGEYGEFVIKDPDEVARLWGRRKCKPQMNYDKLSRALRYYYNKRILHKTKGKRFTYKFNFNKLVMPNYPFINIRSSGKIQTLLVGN
Summary of the method: as §1

ETV6 = ETV6 (Homo sapiens, UniProt P41212 1-452)
Sequence of ETV6 (P41212 whole entry): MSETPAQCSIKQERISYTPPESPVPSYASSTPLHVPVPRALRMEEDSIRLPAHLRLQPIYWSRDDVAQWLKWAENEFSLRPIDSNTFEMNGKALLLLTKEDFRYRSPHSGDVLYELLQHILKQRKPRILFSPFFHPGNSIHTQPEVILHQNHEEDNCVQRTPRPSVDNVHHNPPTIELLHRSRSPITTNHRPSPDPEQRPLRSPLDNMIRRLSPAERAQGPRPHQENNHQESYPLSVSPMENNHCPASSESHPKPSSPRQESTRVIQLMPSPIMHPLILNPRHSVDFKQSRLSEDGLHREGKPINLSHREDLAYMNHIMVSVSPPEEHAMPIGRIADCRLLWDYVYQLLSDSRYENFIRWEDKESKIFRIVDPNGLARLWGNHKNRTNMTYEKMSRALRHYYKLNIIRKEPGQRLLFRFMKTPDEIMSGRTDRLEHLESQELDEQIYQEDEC
Summary of the method: as §1

Sequence	binding signal (FEV)	binding signal (ETV5)	binding signal (SPIC)	binding signal (ELF4)	binding signal (ELK4)	binding signal (ETV2)	binding signal (ELF3)	binding signal (ETV1)	binding signal (ERF)	binding signal (ETV3L)	binding signal (ETS2)	binding signal (SPDEF)	binding signal (ETV7)	binding signal (ELF5)	binding signal (ETV3)	binding signal (ETV6)
CACCTC	1.11 fold enrichment (6-mer frequency, TF over GST control)	1.13 fold enrichment (6-mer frequency, TF over GST control)	1.22 fold enrichment (6-mer frequency, TF over GST control)	1.23 fold enrichment (6-mer frequency, TF over GST control)	1.14 fold enrichment (6-mer frequency, TF over GST control)	1.2 fold enrichment (6-mer frequency, TF over GST control)	1.1 fold enrichment (6-mer frequency, TF over GST control)	1.19 fold enrichment (6-mer frequency, TF over GST control)	1.21 fold enrichment (6-mer frequency, TF over GST control)	1.18 fold enrichment (6-mer frequency, TF over GST control)	1.06 fold enrichment (6-mer frequency, TF over GST control)	1.17 fold enrichment (6-mer frequency, TF over GST control)	1.17 fold enrichment (6-mer frequency, TF over GST control)	1.09 fold enrichment (6-mer frequency, TF over GST control)	1.15 fold enrichment (6-mer frequency, TF over GST control)	1.14 fold enrichment (6-mer frequency, TF over GST control)
CACCCT	1.15 fold enrichment (6-mer frequency, TF over GST control)	1.19 fold enrichment (6-mer frequency, TF over GST control)	1.13 fold enrichment (6-mer frequency, TF over GST control)	1.24 fold enrichment (6-mer frequency, TF over GST control)	1.07 fold enrichment (6-mer frequency, TF over GST control)	1.26 fold enrichment (6-mer frequency, TF over GST control)	1.08 fold enrichment (6-mer frequency, TF over GST control)	1.24 fold enrichment (6-mer frequency, TF over GST control)	1.09 fold enrichment (6-mer frequency, TF over GST control)	1.26 fold enrichment (6-mer frequency, TF over GST control)	1.09 fold enrichment (6-mer frequency, TF over GST control)	1.13 fold enrichment (6-mer frequency, TF over GST control)	1.04 fold enrichment (6-mer frequency, TF over GST control)	1.11 fold enrichment (6-mer frequency, TF over GST control)	1.24 fold enrichment (6-mer frequency, TF over GST control)	1.05 fold enrichment (6-mer frequency, TF over GST control)
